Assay outcomes from PubChem.
Wnt act: Wnt/beta-catenin pathway activation. Wnt/beta-catenin reporter cell assay, activator, plate reader. activation, % at 9.35 µM. 1.2% of 300,000 active; in the data active = activation above about 30%, passing the limit was not always enough; inconclusive = no clear call, values can overlap the other calls;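 also: 0% = neutral control wells and 100% = positive control wells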
MITF act: activators of MITF-driven TRPM1 promoter activity in SK-MEL-5 cells | SK-MEL-5 TRPM1-promoter luciferase, 24 h; % of positive control, neutral wells = 0 | 0.75% of 300,000 active | AID 588334 | activation, % at 12.5 µM;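 active = mean activation of at least 80% with every replicate also reaching 80%; inconclusive = mean reaches 80% but some replicate falls short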;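 also: 0% = neutral control wells and 100% = parthenolide positive control wells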
esBAF inh: blocks esBAF chromatin remodeling in mouse ES cells; Bmi1-luciferase knock-in reporter, 24 h; 100% = twice the neutral-well signal; reporter increase, % at 12.5 µM; 2% of 350,000 active; in the data active = activation above about 40%; inconclusive = no clear call, values can overlap the other calls;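 also: 0% = median of the plate's neutral control wells and 100% = double that signal; a rise in the Bmi1 reporter signal indicates esBAF inhibition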
rRNA inh HTS: selective bacterial rRNA inhibition in E. coli | E. coli WT GFP vs humanized-ribosome RFP mutants, fluorescence, 24 h; hits give low values; DMSO median 0, no signal -100 | GFP signal change (wild-type ribosome), % (no concentration beside the values) | 1.6% of 350,000 active | AID 720706;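 active = significant combined selectivity score with lowered wild-type GFP, culture density cut under 30%, mutant RFP and density less affected; inactive = any of these conditions unmet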
AF4-AF9 inh: blocks AF4 peptide binding to human AF9 | 0.47% of 350,000 active | P42568 | AlphaScreen, biotin-AF4 peptide binding to FLAG-AF9 | inhibition, % at 10 µM;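 active = every replicate reaching a set inhibition limit, whatever the replicate mean, cut at about 25% in these data; inconclusive = mean inhibition reaches that limit but some replicates miss it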;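 also: 0% = plate neutral control median and 100% = total signal loss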
Target sequence (P42568 whole entry, looked up): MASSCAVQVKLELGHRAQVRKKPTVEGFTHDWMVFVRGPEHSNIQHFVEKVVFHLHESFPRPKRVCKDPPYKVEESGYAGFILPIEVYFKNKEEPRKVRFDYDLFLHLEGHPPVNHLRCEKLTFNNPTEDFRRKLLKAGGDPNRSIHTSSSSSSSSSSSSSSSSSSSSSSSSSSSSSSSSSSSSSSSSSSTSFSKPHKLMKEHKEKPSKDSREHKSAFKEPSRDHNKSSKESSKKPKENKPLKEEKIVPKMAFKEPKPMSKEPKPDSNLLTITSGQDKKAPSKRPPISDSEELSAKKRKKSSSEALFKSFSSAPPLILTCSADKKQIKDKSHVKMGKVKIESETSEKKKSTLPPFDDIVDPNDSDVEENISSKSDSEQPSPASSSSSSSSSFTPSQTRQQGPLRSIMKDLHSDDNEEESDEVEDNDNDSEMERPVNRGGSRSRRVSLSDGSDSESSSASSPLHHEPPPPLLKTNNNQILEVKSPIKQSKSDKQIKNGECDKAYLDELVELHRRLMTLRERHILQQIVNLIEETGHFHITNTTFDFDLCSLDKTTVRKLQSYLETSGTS
An asterisk follows results filed as active; u = inconclusive; x = not tested or not shown. In the library only some 3.7% were active in any assay of this set; here they are far more common.

SMILES | Wnt act | MITF act | esBAF inh | rRNA inh HTS | AF4-AF9 inh
CN(C(=O)CSc1nc(C2CC2)n(-c2ccccc2)n1)C1CCS(=O)(=O)C1 (configuration not stated) | 0.7 | -2.9 | -2.2 | 1.9 | -13.3
CCOc1ccc(C(=O)Nc2cc(NC(=O)c3ccc(OCC)c(Cl)c3)cc(C(=O)O)c2)cc1Cl | -0.8 | 11.7 | 5.7 | -33.4 | -2.1
O=C(c1ccc2snnc2c1)N1CCN(c2ccccc2)CC1 | -0.3 | x | 4.7 | x | x
c1ccc(-c2nc(-c3nccc4ccccc34)oc2-c2ccccc2)cc1 | 26.7 | 109.3* | x | -6.7 | -1.8
Cc1ccc(OCC(=O)Nc2ccc(S(=O)(=O)NC3=NCCCCC3)cc2)cc1 | 3.8 | x | -6.0 | 1.0 | 1.0
COc1ccc(-c2cc3ccccc3[nH]2)cc1 | 54.1* | u | 39.4 | 3.1 | 18.6
CCOc1ccc(/C=C2\SC(=S)N(CCCC(=O)NCCCN3CCOCC3)C2=O)cc1 | 0.9 | -57.0 | -79.3 | -20.7* | 5.2
Cc1onc(-c2ccccc2)c1C(=O)NC(=S)NNC(=O)c1cc(-c2ccc(F)cc2)n[nH]1 | -2.2 | x | x | -33.1* | x
COc1cccc2cc(-c3ccnc(N)n3)oc12 | 4.6 | 47.2 | 44.9* | -32.3* | 1.8
CCCCSC(=O)Nc1ccccc1 | 4.9 | 8.9 | 50.1* | x | x
Cc1ccc(S(=O)(=O)/N=C(/NC(=S)Nc2ccccc2)c2ccccc2)cc1 | u | 44.3 | 55.5* | x | x
CN(C(=O)C1CCC(=O)N(Cc2cccc(F)c2)C1)C1CCCCC1 (configuration not stated) | 43.8* | 97.8* | 96.7* | 4.6 | -0.9
O=C(C[C@@H]1CC[C@@H](NC(=O)CN2CCOCC2)[C@H](CO)O1)NC1CCC1 | x | x | -2.2 | 2.2 | -1.1
COc1cc(/C=N/Nc2snc(SC)c2C#N)cc(OC)c1OC | -1.1 | -8.3 | 0.5 | x | x
COc1ccc(CN2C(=O)c3cccc4cccc(c34)C2=O)cc1 | 41.4* | -2.7 | x | 9.9 | 2.2
CCNc1nc(N)c(C(=O)c2ccc(Cl)s2)s1 | 58.0* | x | 43.3* | x | x
N/C(=N\OC(=O)c1ccc2c(c1)OCO2)c1ccc(Cl)cc1 | -2.2 | 106.1* | 27.6 | 6.7 | 3.6
CCN(CC)C(=O)n1cnc(-c2ccccc2)c1-c1ccccc1 | -2.6 | 3.5 | x | -10.7 | 0.6
CN(C)c1cccc(C(=O)NN2C(=O)NC3(CCCCC3)C2=O)c1 | 11.8 | 18.1 | 42.7* | 4.7 | 1.6
CCOc1ccc(N2C(=O)CC(SCCN)C2=O)cc1 (configuration not stated) | 33.9* | x | -0.3 | x | x
Cc1cc(-c2ccco2)n(-c2ccccc2)n1 | 9.1 | -2.4 | x | x | x
O=C1CN(C(=O)OCc2ccccc2)c2ccccc2N1 | 21.6 | 57.7 | 49.5* | x | x
Clc1ccc(-c2nc3ccc(Cl)cn3c2Cc2ccccc2)cc1 | 6.5 | x | 10.6 | -13.1 | 2.9
Cc1cnc(C(=O)N(c2ccc(N3CCOCC3)cc2)C2C(=O)Nc3ccccc3N=C2c2ccc3c(c2)OCO3)cn1 (configuration not stated) | 4.5 | x | 26.3 | 3.0 | 3.0
O=C(Nc1ccc2ncccc2c1)c1ccccc1 | -1.2 | -10.4 | -4.8 | 14.7 | 0.4
SMILES | Wnt act | MITF act | esBAF inh | rRNA inh HTS | AF4-AF9 inh
c1cncc(CN2C[C@@H]3N[C@H](C2)C3c2ccc(-c3cccnc3)cc2)c1 (some centres not stated) | x | x | x | 2.7 | -8.8
O=C(CNC(=S)N(Cc1ccccc1)Cc1ccccc1F)NCc1ccc(Cl)cc1 | 0.3 | 9.9 | x | -26.8* | 0.4
O=[N+]([O-])c1ccccc1/C=C/C=N/n1c(-c2ccccc2F)n[nH]c1=S | 2.6 | x | -0.1 | -21.4* | x
Cc1csc(=O)n1CCC(=O)OCC(=O)Nc1ccc(Cl)cn1 | -2.3 | -11.6 | -1.2 | 2.8 | -0.3
CCc1ccc(CNc2ccc3c(c2)ncn3C(C)(C)C)cc1 | 28.8 | 34.8 | 51.0* | -57.5 | 15.0
CC(C)CC#Cc1ccc([C@@H]2[C@@H](CO)N3CCCCN(C(=O)NC4CCCC4)C[C@H]23)cc1 | x | x | -10.5 | -58.6 | -5.5
C/C(=N\NS(=O)(=O)c1ccc([N+](=O)[O-])cc1)c1ccc(NC(=O)c2ccco2)cc1 | 34.1* | 68.1 | -0.1 | 11.6 | -0.6
COc1ccc2c3c([nH]c2c1)[C@@H](CO)N(C(C)=O)CC31CCN(Cc2cc(-c3ccccc3)on2)CC1 | x | x | x | -1.6 | 36.0*
CN(C)c1ccc(/C=C/c2nnnn2-c2ccccc2)cc1 | x | 25.3 | x | x | x
Cc1c(OC(C)C(=O)O)ccc2c(-c3ccccc3)cc(=O)oc12 (configuration not stated) | -0.6 | -13.7 | -5.8 | 1.0 | -1.2
COc1ccc(-c2cc3ccc(O)cc3oc2=O)cc1 | 1.5 | 89.1* | -2.0 | -17.1 | -2.7
CCOc1ccc(OCC)c(NC(=O)CSc2nc3ccccc3c(=O)n2C)c1 | x | -12.0 | -9.2 | x | x
O=C(C[C@H]1CC[C@@H]2[C@H](COC[C@@H](O)CN2C(=O)c2cccnc2)O1)NCC1CC1 | x | x | 1.6 | 3.8 | -1.0
Cc1ccc(S(=O)(=O)CNC(=S)c2cccc(C)c2)cc1 | x | -11.1 | 3.3 | x | x
COc1cc(-c2ccc3c(=O)c4ccccc4n(C)c3c2)cc(OC)c1OC | 8.2 | 11.1 | 13.0 | -11.5 | -4.9
COc1ccc(N(CC(=O)N2CCN(Cc3ccc4c(c3)OCO4)CC2)S(=O)(=O)c2ccc(F)cc2)cc1 | -1.4 | 1.4 | -5.9 | -14.6 | 12.7
O=c1cc(-c2c(F)c(F)c(F)c(F)c2F)oc2ccccc12 | 1.8 | -31.3 | -8.1 | -12.6 | -1.2
CCOC(=O)c1ccc2nc(NC(C)=O)sc2c1 | 45.7* | 41.8 | 47.2* | 10.2 | -0.1
Fc1ccc(N2C(=S)SC(=Nc3ccccc3)C2=Nc2ccccc2)cc1 | 57.6* | 67.5 | x | 2.6 | 4.5
COc1ccc(NC(=O)c2cc(OC)c(OC)c(OC)c2Br)cc1OC | x | 0.6 | x | x | x
COc1ccc(-c2csc(NCc3ccco3)n2)cc1C | x | u | 65.9* | x | x
CC(C)(C)C(=O)Nc1nnc(SCc2ccc(F)cc2)s1 | 19.9 | x | x | x | x
N#Cc1ccccc1CSc1nc2ccc(NC(=O)c3ccccc3C(=O)O)cc2s1 | -0.8 | 28.1 | x | -23.1* | -0.7
CC(=O)c1ccc(NC(=O)Nc2ccc(Br)cc2C)cc1 | -0.4 | 13.8 | x | -18.6* | -0.5
COc1ccc(N2CCN(S(=O)(=O)c3c(C)[nH]c(C)c3C(=O)N3CCCCC3)CC2)cc1 | 2.8 | 2.0 | 4.4 | -3.1 | 1.7
SMILES | Wnt act | MITF act | esBAF inh | rRNA inh HTS | AF4-AF9 inh
Cc1nn(-c2ccc(N3CCCCC3)nn2)c(C)c1CCC(=O)Nc1cc(F)ccc1F | 17.5 | 75.5 | 63.3* | -14.2 | 2.3
Cc1ccc(NC(=O)CS(=O)CC(=O)NCC2OCCc3ccccc32)c(C)c1 (configuration not stated) | -3.1 | -12.3 | 2.2 | x | x
O=C(COC(=O)c1ccc(O)cc1)c1ccc2c(c1)OCCO2 | 38.5* | 78.9 | 38.2 | -2.2 | -1.1
Cc1ccc(C(=O)NC(=S)c2c(C)cc3ccccn23)cc1 | 28.7 | x | 17.2 | -15.4* | 21.3
Cc1c(OC(C(=O)O)c2ccccc2)ccc2c(-c3ccccc3)cc(=O)oc12 (configuration not stated) | -1.4 | -8.5 | 4.2 | -24.8* | -7.0
Cc1noc(C)c1NC(=O)N(C)C[C@@H]1Oc2ncc(C#CC3CC3)cc2C(=O)N([C@@H](C)CO)C[C@H]1C | x | x | 51.6* | 0.4 | -1.2
O=[N+]([O-])c1ccccc1S(=O)(=O)NCCSCc1ccco1 | -1.6 | -2.4 | 14.7 | x | 5.3
CCN1CCN(c2ccc(S(=O)(=O)N3CCCCC3)cc2NC(=O)c2ccc([N+](=O)[O-])s2)CC1 | 0.9 | -85.0 | 1.3 | -0.3 | 28.8*
CCOc1ccccc1NC(=O)c1cc2ccccc2oc1=O | -1.0 | 0.0 | 19.6 | 18.6 | -3.1
